# Assay results taken from PubChem BioAssay AID628 (Vanderbilt High Throughput Screening Facility, 2007).
# In all, about 64,000 compounds went through this assay and about 2,200 (3.4%) were called active. Only a selection was taken, and actives are over-represented in it overall. Values without a mark were called inactive.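 How the source made its calls: active means calcium fluorescence response, raw or row-and-column corrected B-score, differing from the plate sample mean either way at a set confidence level, mostly lower; inactive means the rest.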
# Molecular target: Muscarinic acetylcholine receptor M1 (Rattus norvegicus) (UniProt P08482)
# Experiment: blocks the rat M1 muscarinic receptor response to acetylcholine (AID 628)
# Conditions: CHO-M1 cells, Fluo-4 calcium, ACh EC80 antagonist mode; at 10 µM; hits give low values
# Sequence of Muscarinic acetylcholine receptor M1 (Rattus norvegicus) (P08482 whole entry, looked up): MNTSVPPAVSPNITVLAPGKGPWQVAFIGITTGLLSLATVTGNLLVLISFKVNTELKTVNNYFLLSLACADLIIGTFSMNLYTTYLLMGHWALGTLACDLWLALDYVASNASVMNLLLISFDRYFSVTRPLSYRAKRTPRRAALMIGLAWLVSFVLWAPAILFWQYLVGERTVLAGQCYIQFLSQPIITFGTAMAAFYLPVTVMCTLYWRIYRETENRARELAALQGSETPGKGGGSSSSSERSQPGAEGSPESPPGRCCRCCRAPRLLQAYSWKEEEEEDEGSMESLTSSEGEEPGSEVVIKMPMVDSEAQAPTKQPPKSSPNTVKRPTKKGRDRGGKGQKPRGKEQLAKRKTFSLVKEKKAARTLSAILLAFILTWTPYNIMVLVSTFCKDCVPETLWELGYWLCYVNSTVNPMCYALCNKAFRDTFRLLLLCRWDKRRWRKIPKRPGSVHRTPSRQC
row,SMILES,B-score
1,CCc1ccccc1NC(=O)CSc1nnc([C@@H](NC(=O)OC(C)(C)C)C(C)CC)o1 (stereo partly specified),-0.00145
2,CCCCN(CCCC)C(=O)CCS(=O)(=O)c1ccc2c(c1)n(C)c(=O)c(=O)n2C,-3.55 (active)
3,COc1ccc(CCNc2ncnc3nc[nH]c23)cc1OC,-0.37
4,Cc1ccc(-c2noc(CN3CCN(Cc4ccccc4)CC3)n2)cc1,-0.779
5,CN(C)S(=O)(=O)c1ccc(Oc2ccc(S(=O)(=O)N(C)C)cc2)cc1,-0.154
6,CCOC(=O)C1CCN(Cc2coc3ccc(Cl)cc3c2=O)CC1,-5.08 (active)
7,CCC(=O)c1ccc(OCC(O)CN2CCN(c3cccc(C(F)(F)F)c3)CC2)cc1 (stereo unspecified),-3.03 (active)
8,Cn1nnnc1SCC(=O)N1CCN(C(c2ccccc2)c2ccccc2)CC1,-2.4
9,CCOC(=O)Cn1c(N)c(C(=O)OC)sc1=S,0.106
10,CC(NC(=O)COc1ccccc1)C(=O)NC1=NCCS1 (stereo unspecified),-0.755
11,Cn1c(=O)cc(OCCCC(=O)N2CCN(c3ccccn3)CC2)c2ccccc21,-0.727
12,Cc1ccc(S(=O)(=O)Cn2nnnc2CN2CCN(Cc3ccc4c(c3)OCO4)CC2)cc1,-0.838
13,CC1CN(c2cc(=O)n(-c3cccc(Br)c3)c(=O)[nH]2)CC(C)O1 (stereo unspecified),-0.299
14,CCOC(=O)CCc1c(C)c(C#N)c2[nH]c3ccccc3n2c1=O,-0.0991
15,O=C(c1ccccc1)N1CCN(C(=O)N2CCCCC2)CC1,-0.168
16,Oc1ccc(Cl)cc1/C=N/c1nc2ccccc2[nH]1,0.265
17,Cc1ccc(-n2nc3c(c2NC(=O)CCC2CCCCC2)CS(=O)C3)cc1 (stereo unspecified),0.299
18,COc1ccc(-c2nn3c(-c4ccccc4)nnc3s2)cc1OC,-1.59

row,SMILES,B-score
1,COCCn1c(SCC(=O)Nc2cc(Cl)ccc2OC)nc2c(c1=O)SC(C)C2 (stereo unspecified),-2.72 (active)
2,Cc1ccc(-c2noc(CCC(=O)Nc3ccccc3N3CCN(C)CC3)n2)cc1,-3.17 (active)
3,CC(C)Oc1ccc(C2NC(=O)NC2=O)cc1 (stereo unspecified),-0.129
4,O=C(O)c1ccc(NS(=O)(=O)c2cccc3nsnc23)cc1,1.18
5,CCc1ccccc1N(CC(=O)NCCSCc1ccco1)S(C)(=O)=O,0.00624
6,Cc1cc(C)c2[nH]c(=O)c(C(c3nnnn3Cc3ccc4c(c3)OCO4)N3CCCC3)cc2c1 (stereo unspecified),0.419
7,CCOC(=O)N1CCN(C(=O)C2CCN(S(C)(=O)=O)CC2)CC1,-0.427
8,Cc1cc2cc(CN(Cc3cccs3)Cc3nnnn3CC3CCCO3)c(=O)[nH]c2cc1C (stereo unspecified),-0.714
9,CCOc1ccc(C(=O)Nc2ccncc2)cc1,0.109
10,COc1cc(C2C(C(=O)Nc3ccccc3OC)=C(C)Nc3ncnn32)ccc1O (stereo unspecified),-0.653
11,CC(C)CNS(=O)(=O)c1ccc(OCC(=O)Nc2ccc3c(c2)OCO3)c(Cl)c1,0.138
12,CCOC(=O)c1c(C2CC2)csc1NC(=O)CSCc1c(C)noc1C,-0.892
13,O=C(C(NS(=O)(=O)c1cccc2nsnc12)c1ccccc1)N1CCN(c2ccccn2)CC1 (stereo unspecified),-4.43 (active)
14,CCOC(=O)N1CCN(C(=O)C2CCN(c3ncnc4c3sc3cccc(F)c34)CC2)CC1,-6.68 (active)
15,C(=N\n1cnnc1)/c1cccnc1,-0.0308
16,CCCCN=C(N)/C(C(=O)OCC)=C(\O)c1ccc(OC)cc1,0.0185
17,CCCc1[nH]nc2c1C(c1ccc(Br)s1)C(C#N)=C(N)O2 (stereo unspecified),0.255
18,COc1ccc(OCC(=O)N2CCOCC2)cc1,-0.0545
